SARS PLpro yeast = SARS-CoV PLP inhibition in yeast; S. cerevisiae expressing SARS-CoV PLpro, growth rescue; Potency, µM (titrated, usually from 32.9 µM), for inactives: at the top dose activity, positive = growth rescue, usual class: activators; 330,000 compounds, 0.19% hits; calls by dose curve; further: 0% is about no effect; nearly all actives have a fitted effect of over 55% in size
Pf growth 96h = P. falciparum growth inhibition at 96 hour, primary screen for plastid delayed-death inhibitors. P. falciparum luciferase reporter growth, 96 h. 320,000 compounds, 6.9% hits. Potency, µM (series often up to 28.7 µM), for the others: at the highest dose activity change, negative = inhibition, usual class: inhibitors; further: on the % scale 0 is the no-effect control and ±100 the full control effect
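Plates of compound plus infected erythrocytes (2% hematocrit, 0.05% parasitemia final) incubate 96 hours, 37 C, 5% CO2. Detection reagent added; reduced luminescence from the parasites' luciferase reporter flags inhibition.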
AMA1-RON2 inh = AMA1-RON2 (P. falciparum) interaction inhibition | AlphaScreen AMA1-biotinylated RON2 peptide binding | Potency, µM (highest dose often 58.2 µM), inactives show at the highest dose activity change, negative = inhibition, actives largely listed as inhibitors | 360,000 compounds, 0.2% hits;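 further: 0% = vehicle wells and -100% = peptide control; nearly all actives have a fitted effect of over 45% in size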
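AMA1 (3D7) with his tag at 25 nM final met compounds first, then biotinylated RON2 peptide at 25 nM; detection used donor plus acceptor beads, 10 µg/mL apiece, read by AlphaScreen after 30 min at room temperature.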
Pf growth 48h = P. falciparum growth inhibition at 48 hours (one generation); 310,000 compounds, 5.9% hits; P. falciparum luciferase growth in erythrocytes, 48 h; Potency, µM (doses to about 28.7 µM), for the others: at the top dose activity change, negative = inhibition, actives largely listed as inhibitors; AID 504832; further: on the % scale 0 is the no-effect control and ±100 the full control effect
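Parasite viability was followed by luminescence of a genomically integrated firefly luciferase. Cultures held 0.1% parasitemia at 2% hematocrit (final), incubated under 5% CO2 at 37 C.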
Starred values were filed as active, the others as inactive; ? = inconclusive; nt = not tested or not shown; [ ] = another dose, or the depositor's remark. Rows were chosen to be rich in hits. Some 9.4% of all compounds tested hit in one or more screens of this group. Unless noted, the call rests on the fitted dose curve; in most records, active means well fitted curve in the direction sought with a large enough effect; inconclusive means small, poorly fitted or top-dose-only effect, or another doubt; inactive means no such curve, though single readings can be large; an effect the other way counts as inactive or inconclusive. Potency means the concentration at half of the fitted maximal effect.

SMILES	SARS PLpro yeast	Pf growth 96h	AMA1-RON2 inh	Pf growth 48h
O=C(NCc1cccs1)c1cccc(S(=O)(=O)N2CCCCC2)c1	3.4%	nt	-2.5%	-11.9%
O=C(C1=C[C@@H](C2CCCCC2)C[C@@H](OCCCCO)O1)N1CCN(Cc2ccc3c(c2)OCO3)CC1	-0.9%	6.57µM*	-14.9%	?
COc1cccc(CN(C)C(=O)c2ccc(NC(=O)CC3SC(N4CCCC4)=NC3=O)cc2)c1OC (centres undefined)	3.0%	6.57µM*	-11.9%	?
CC(C)c1ccc(N=c2c([N+](=O)[O-])nn(-c3ccc4c(c3)OCCO4)n2O)cc1	2.2%	?	?	10.4µM*
CC(=O)NCC(=O)OCC(=O)c1ccc(C)c(C)c1	1.0%	26.6%	-8.8%	13.5%
CCN(CC)CCN1c2ccccc2Sc2ccccc21	-0.8%	69.0%	-6.7%	?
N#C/C(=C\c1c(Cl)cccc1Cl)c1nc2ccccc2[nH]1	-7.2%	8.28µM*	20.7%	8.28µM*
CCOCC(=O)Nc1nc2ccccc2s1	3.0%	14.7µM*	-1.4%	432.6%
COc1cc(NC(=O)Cn2nc(C(F)(F)F)c3c2CCCC3)cc(OC)c1OC	22.8%	nt	5.9%	10.4µM*
Cc1nc(NS(=O)(=O)c2cccc([N+](=O)[O-])c2)sc1C(C)(C)C	0.9%	-23.4%	-9.3%	-1.2%
COc1ccccc1C1C2=C(CCCC2=O)N(CC(=O)O)C2=C1C(=O)CCC2	4.9%	?	5.3%	-3.4%
COC(=O)c1c(NC(=O)CC2SC(N)=NC2=O)sc2c1CCC(C)C2 (centres undefined)	-29.4%	3.7µM*	4.4%	4.7%
CCCCN1C(=O)c2ccc(C(=O)Nc3c(N)n(CCCC)c(=O)n(C)c3=O)cc2C1=O	8.6%	5.22µM*	?	5.5%
Cc1cc(C)cc(OCCCC(=O)O)c1	-5.3%	-4.5%	14.2%	-2.6%
C/C(=N\N=C(N)N)c1ccc(Cl)c(Cl)c1	-0.2%	?	10.2%	4.15µM*
O=[N+]([O-])c1nn(-c2ccccc2)n(O)c1=NCCc1ccccc1	-65.2%	-6.2%	-21.1%	4.15µM*
COCCCN1C(=O)c2ccc(C(=O)Nc3ccccc3OC)cc2C1=O	-5.0%	4.65µM*	11.8%	21.4%
CCc1ccc(CNc2ccc(O)cc2)cc1	?	56.4%	8.1%	11.7µM*
Cn1c(=O)n(C/C=C/c2ccccc2)c(=O)c2c1nc1n2CCCN1Cc1ccccc1	1.4%	14.7µM*	?	13.1µM*
O=C(CNC(=O)c1ccccc1)N/N=C/c1ccc([N+](=O)[O-])s1	5.7%	4.15µM*	4.9%	?
COc1ccccc1N(CC(O)COc1ccccc1C)S(=O)(=O)c1ccccc1 (centres undefined)	10.3%	10.4µM*	19.7%	?
COc1ccc(-c2nc3ccccc3nc2-c2ccccc2)cc1	-1.4%	4.9%	38.8%	?
CC(C)=CC(=O)Nc1ccccc1C(N)=O	1.4%	-23.3%	6.7µM*	10.8%
COc1ccc(NS(=O)(=O)c2ccc(O)c(C(=O)OCC(=O)Nc3ccc4c(c3)OCCO4)c2)cc1	-14.3%	-7.6%	6.0%[11.6 µM]	-3.8%
O=C(C1CCCN(S(=O)(=O)Cc2ccccc2)C1)N1CCC(Cc2ccccc2)CC1 (centres undefined)	-14.1%	?	-8.8%	nt
SMILES	SARS PLpro yeast	Pf growth 96h	AMA1-RON2 inh	Pf growth 48h
CC(C)C(=O)N1CCN(CCN=Cc2c(O)n(C)c(=O)n(C)c2=O)CC1	-16.5%	13.1µM*	63.2%	?
Cc1csc(NC(=O)c2c(-c3c(Cl)cccc3Cl)noc2C)n1	6.8%	nt	2.5%	?
O=C(CC1C(=O)CCCC1=O)c1ccccc1	1.3%	-6.5%	7.4%	13.7%
O=Cc1c(-c2ccccc2)nc2ccccn12	0.0%	13.1µM*	-8.4%	-2.4%
CC(C)Sc1nc(O)c(Cc2ccccc2)c(=O)[nH]1	9.1%	nt	3.6%	16.6%
CCC(=O)Nc1ccc(-n2nnnc2SCC(=O)NNC(=O)c2ccco2)cc1	3.2%	11.5%	12.4%	95.2%
COc1ccccc1CN1CC(C(=O)NCCc2ccc(C)o2)CCC1=O (centres undefined)	13.0%	9.28µM*	5.2%	-18.1%
COc1ccc(N2C(=O)CC(Sc3n[nH]c(-c4cccc(C)c4)n3)C2=O)cc1 (centres undefined)	-4.3%	?	56.6%	?
CCc1ccc2c(c1)N(C[C@H](C)CN(C)C)c1ccccc1S2	nt	15.1µM*	nt	16.9µM*
CC1=C(/C=C/c2ccccc2)CCN(C)C1	-6.9%	?	11.5%	?
Cc1ccc2cc(C)c3nnc(SCC(=O)N4CCCc5ccccc54)n3c2c1C	-8.9%	5.22µM*	nt	9.28µM*
O=[N+]([O-])c1ccc(Cl)c(S(=O)(=O)Nc2ccc(S(=O)(=O)N3CCOCC3)cc2)c1	-0.7%	19.0%	-5.8%	-1.8%
CNC(=O)/C(C#N)=C/c1cn(CC(=O)NCc2ccco2)c2ccccc12	2.8%	11.9%	-4.3%	-1.2%
Cn1c(=O)c2ncn(CC(=O)N=Nc3c(O)[nH]c4ccccc34)c2n(C)c1=O	1.9%	33.8%[1.15 µM]	nt	11.7µM*
O=C(CCN1CCOCC1)Nc1ccc2c(c1)N(C(=O)CN1CCOCC1)c1ccccc1CC2	12.0%	19.9%	-0.6%	3.2%
Cc1nc(CNC(=O)C2CCC(=O)N(CCc3ccc(Cl)cc3)C2)sc1C (centres undefined)	7.0%	-3.2%	-6.0%	?
CCN(CC)C(=O)Cn1cc(S(=O)(=O)CC(=O)Nc2cc(OC)ccc2OC)c2ccccc21	-4.3%	?	-0.8%	?
Cc1ccc(O)c(NC(=O)c2noc3c2CCc2ccccc2-3)c1	-3.6%	9.28µM*	4.8%	?
COC(=O)C1=C(c2ccc(C(C)=O)cc2)C[C@@H]2CC[C@H]1N2C(=O)N1CCC(C)CC1	1.0%	-9.2%	14.9%	13.1µM*
CCn1c(Cc2ccccc2)nnc1SCC(=O)Nc1cc(C)on1	-1.4%	8.28µM*	2.7%	-13.8%
Cn1c(CSCc2ccc(F)cc2)n[nH]c1=S	nt	13.1µM*	53.0%	-7.2%
Cc1sc2nc(SCC(=O)N(C)c3ccccc3)n(C)c(=O)c2c1C	5.0%	-3.0%	4.5%	8.28µM*
CCNC(=O)Nc1nc2ccccc2s1	-2.4%	296.3%	0.0%	183.9%
CCC1=C2CC[C@H]3C(=O)N(CC)C(=O)[C@H]3[C@H]2[C@@]2(Cc3ccccc3)C(=NCCOC)OC(=O)N2C1=O	-4.9%	25.9%	16.8%	27.8%
Cc1n(CC(=O)c2ccc(F)cc2)c2ccccc2[n+]1C	-0.8%	?	5.5%	3.7µM*
Cc1sc2ncnc(N3CCC(C(=O)N(CC(C)C)c4nc5ccccc5s4)CC3)c2c1C	-1.1%	3.7µM*	-5.0%	?
